Results published in paper PMC7862700, “An all-to-all approach to the identification of sequence-specific readers for epigenetic DNA modifications on cytosine”.

Tests used:
Test in all cases: DAPPL (digital affinity profiling via proximity ligation, sequencing); 10 mM Tris-HCl pH 7.5, 50 mM NaCl, 1 mM DTT, 4% glycerol, room temperature, 30 min; GST-TFs on glutathione beads, 16-mer random dsDNA library, 0.1% formaldehyde crosslink after washing; high values mean tight binding
[1] = biological target: T1, FLI1 (Homo sapiens, UniProt Q01543 1-452); details: protein: recombinant; tags: N-terminal GST; dsDNA, one strand shown
T1 sequence: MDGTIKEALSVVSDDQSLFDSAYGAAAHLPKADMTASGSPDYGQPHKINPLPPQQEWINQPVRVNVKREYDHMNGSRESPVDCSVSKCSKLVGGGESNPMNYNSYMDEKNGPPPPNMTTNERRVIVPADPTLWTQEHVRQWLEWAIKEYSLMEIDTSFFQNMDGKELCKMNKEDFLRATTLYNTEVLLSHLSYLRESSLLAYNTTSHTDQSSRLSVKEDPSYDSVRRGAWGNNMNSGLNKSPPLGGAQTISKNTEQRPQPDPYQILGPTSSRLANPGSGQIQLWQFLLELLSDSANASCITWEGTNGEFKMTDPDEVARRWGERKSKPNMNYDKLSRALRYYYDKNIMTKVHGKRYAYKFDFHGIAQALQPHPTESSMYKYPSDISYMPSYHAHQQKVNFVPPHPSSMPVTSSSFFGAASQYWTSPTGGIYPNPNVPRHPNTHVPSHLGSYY
Method in brief: (§1)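 Human transcription factors fused to GST were expressed in yeast, captured on glutathione beads, given DNA barcodes and pooled with a GST-only negative control. Pools were incubated with 200 nmole of a 16-mer random double-stranded DNA library in Tris/NaCl/DTT/glycerol buffer at room temperature for 30 min. They were then washed, crosslinked with 0.1% formaldehyde, proximity-ligated (BsaI/T4 ligase, 1 h, 37 °C), PCR-amplified and sequenced on an Illumina NextSeq500. Binding signal is each 6-mer's read frequency for a factor divided by its frequency for the GST control.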

[2] = biological target: T2, ELK1 (Homo sapiens, UniProt P19419 1-428); details: protein: recombinant; tags: N-terminal GST; dsDNA, one strand shown
T2 sequence: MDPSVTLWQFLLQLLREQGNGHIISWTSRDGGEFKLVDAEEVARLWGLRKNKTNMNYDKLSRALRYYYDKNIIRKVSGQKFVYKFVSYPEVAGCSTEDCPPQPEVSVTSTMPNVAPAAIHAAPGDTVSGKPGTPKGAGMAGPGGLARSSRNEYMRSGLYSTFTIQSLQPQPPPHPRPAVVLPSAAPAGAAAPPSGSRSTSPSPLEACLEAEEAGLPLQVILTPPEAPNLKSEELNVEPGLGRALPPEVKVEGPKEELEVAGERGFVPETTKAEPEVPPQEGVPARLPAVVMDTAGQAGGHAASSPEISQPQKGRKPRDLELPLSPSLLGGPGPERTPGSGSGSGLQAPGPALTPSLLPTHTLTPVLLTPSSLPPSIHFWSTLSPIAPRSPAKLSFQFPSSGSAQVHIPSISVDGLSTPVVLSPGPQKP
Method in brief: as §1

[3] = biological target: T3, GABPA (Homo sapiens, UniProt Q06546 1-454); details: protein: recombinant; tags: N-terminal GST; dsDNA, one strand shown
T3 sequence: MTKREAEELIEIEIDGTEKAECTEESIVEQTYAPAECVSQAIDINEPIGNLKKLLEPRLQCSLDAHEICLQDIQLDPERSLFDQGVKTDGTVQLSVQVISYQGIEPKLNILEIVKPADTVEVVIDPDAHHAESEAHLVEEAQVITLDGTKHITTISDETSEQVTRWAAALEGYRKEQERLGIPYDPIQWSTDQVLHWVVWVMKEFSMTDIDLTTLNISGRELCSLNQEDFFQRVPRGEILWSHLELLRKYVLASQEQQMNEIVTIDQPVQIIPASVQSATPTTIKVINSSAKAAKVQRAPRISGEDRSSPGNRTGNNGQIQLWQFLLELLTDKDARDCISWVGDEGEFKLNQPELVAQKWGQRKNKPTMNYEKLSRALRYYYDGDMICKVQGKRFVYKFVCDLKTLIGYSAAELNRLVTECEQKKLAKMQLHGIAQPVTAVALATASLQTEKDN
Method in brief: as §1

[4] = biological target: T4, ERG (Homo sapiens, UniProt P11308 1-479); details: protein: recombinant; tags: N-terminal GST; dsDNA, one strand shown
T4 sequence: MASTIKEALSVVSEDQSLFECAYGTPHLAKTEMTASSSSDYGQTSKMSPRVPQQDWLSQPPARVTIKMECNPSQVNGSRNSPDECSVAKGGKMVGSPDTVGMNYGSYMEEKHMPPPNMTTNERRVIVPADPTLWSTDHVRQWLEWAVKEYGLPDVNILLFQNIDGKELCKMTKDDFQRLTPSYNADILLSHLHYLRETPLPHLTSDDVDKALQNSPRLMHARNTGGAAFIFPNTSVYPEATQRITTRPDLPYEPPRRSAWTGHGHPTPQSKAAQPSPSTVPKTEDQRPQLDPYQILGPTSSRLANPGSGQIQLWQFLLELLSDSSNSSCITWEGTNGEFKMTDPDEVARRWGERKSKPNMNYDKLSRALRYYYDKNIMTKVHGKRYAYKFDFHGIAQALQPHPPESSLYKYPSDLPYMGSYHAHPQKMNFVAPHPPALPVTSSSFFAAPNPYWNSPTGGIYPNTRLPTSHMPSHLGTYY
Method in brief: as §1

[5] = biological target: ELF1 (Homo sapiens, UniProt P32519 1-619); details: protein: recombinant; tags: N-terminal GST; dsDNA, one strand shown
ELF1, sequence (P32519 whole entry): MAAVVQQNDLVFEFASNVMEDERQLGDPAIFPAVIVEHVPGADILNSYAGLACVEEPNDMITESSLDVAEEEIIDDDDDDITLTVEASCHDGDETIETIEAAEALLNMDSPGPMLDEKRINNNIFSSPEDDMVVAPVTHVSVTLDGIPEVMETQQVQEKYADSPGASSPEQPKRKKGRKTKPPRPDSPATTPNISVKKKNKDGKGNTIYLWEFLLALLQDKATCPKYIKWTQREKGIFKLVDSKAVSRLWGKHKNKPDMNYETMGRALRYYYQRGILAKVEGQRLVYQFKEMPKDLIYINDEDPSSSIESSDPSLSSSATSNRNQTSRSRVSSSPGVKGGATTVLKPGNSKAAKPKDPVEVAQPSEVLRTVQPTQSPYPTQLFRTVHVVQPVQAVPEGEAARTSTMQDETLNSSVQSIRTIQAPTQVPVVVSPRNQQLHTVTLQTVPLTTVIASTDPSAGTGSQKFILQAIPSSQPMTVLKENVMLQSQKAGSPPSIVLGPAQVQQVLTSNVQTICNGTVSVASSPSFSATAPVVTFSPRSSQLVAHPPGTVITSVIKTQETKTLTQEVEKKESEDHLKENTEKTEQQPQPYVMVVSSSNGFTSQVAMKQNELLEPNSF
Method in brief: as §1

[6] = biological target: T5, EHF (Homo sapiens, UniProt Q9NZC4 1-300); details: protein: recombinant; tags: N-terminal GST; dsDNA, one strand shown
T5 sequence: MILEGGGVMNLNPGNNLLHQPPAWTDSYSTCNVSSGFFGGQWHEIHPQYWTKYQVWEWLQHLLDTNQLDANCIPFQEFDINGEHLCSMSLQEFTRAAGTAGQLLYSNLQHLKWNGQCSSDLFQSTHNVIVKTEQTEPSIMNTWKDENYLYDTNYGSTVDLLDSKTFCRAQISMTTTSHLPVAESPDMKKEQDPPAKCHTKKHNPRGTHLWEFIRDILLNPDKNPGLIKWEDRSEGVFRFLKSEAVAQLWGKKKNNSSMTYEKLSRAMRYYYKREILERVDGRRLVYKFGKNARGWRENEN
Method in brief: as §1

[7] = biological target: SPI1 (Homo sapiens, UniProt P17947 1-270); details: protein: recombinant; tags: N-terminal GST; dsDNA, one strand shown
Method in brief: as §1

[8] = biological target: SPIB (Homo sapiens, UniProt Q01892 1-262); details: protein: recombinant; tags: N-terminal GST; dsDNA, one strand shown
SPIB, sequence (Q01892 whole entry): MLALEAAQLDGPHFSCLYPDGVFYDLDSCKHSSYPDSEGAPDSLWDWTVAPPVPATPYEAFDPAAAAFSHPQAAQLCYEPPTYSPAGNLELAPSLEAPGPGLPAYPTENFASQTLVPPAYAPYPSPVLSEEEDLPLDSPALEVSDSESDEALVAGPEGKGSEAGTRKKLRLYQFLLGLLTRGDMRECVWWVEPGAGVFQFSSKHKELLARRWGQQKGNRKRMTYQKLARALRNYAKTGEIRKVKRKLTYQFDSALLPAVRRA
Method in brief: as §1

[9] = biological target: T6, ELK3 (Homo sapiens, UniProt P41970 1-407); details: protein: recombinant; tags: N-terminal GST; dsDNA, one strand shown
T6 sequence: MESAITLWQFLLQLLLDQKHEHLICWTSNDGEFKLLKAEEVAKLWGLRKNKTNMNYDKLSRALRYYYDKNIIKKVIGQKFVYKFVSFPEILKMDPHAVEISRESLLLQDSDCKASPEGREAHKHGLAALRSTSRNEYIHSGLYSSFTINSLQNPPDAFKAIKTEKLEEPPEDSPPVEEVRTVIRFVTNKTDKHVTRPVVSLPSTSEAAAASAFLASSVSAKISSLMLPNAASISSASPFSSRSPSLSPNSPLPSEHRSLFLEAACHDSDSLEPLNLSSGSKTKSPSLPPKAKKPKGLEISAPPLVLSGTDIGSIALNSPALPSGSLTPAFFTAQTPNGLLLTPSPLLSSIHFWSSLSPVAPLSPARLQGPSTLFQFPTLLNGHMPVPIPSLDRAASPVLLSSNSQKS
Method in brief: as §1

[10] = biological target: T7, FEV (Homo sapiens, UniProt Q99581 1-238); details: protein: recombinant; tags: N-terminal GST; dsDNA, one strand shown
T7 sequence: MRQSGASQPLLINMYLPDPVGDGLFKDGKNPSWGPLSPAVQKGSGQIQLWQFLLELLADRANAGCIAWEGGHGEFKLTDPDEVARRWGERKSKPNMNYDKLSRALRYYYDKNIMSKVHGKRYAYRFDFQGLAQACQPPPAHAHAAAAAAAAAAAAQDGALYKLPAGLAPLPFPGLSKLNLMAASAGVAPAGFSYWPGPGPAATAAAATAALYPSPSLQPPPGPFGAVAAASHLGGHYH
Method in brief: as §1

[11] = biological target: ETV5 (Homo sapiens, UniProt P41161 1-510); details: protein: recombinant; tags: N-terminal GST; dsDNA, one strand shown
ETV5, sequence (P41161 whole entry): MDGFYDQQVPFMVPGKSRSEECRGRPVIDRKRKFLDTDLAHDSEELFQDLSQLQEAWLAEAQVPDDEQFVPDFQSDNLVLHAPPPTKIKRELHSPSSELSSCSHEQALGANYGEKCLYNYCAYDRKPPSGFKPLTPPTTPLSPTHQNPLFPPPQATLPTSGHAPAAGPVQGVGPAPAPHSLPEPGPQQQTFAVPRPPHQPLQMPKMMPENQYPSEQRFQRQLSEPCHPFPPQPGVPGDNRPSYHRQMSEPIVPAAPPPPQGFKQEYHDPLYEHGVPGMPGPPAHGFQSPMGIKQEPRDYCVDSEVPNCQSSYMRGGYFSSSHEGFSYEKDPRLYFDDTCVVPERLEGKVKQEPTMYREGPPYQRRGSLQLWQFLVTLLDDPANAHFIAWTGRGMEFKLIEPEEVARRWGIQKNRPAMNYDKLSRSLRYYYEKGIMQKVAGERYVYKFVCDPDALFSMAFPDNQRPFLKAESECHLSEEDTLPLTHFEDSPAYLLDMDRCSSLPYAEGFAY
Method in brief: as §1

[12] = biological target: HSF1 (Homo sapiens, UniProt Q00613 1-529); details: protein: recombinant; tags: N-terminal GST; chain copies: 3; dsDNA, one strand shown
HSF1, sequence (Q00613 whole entry): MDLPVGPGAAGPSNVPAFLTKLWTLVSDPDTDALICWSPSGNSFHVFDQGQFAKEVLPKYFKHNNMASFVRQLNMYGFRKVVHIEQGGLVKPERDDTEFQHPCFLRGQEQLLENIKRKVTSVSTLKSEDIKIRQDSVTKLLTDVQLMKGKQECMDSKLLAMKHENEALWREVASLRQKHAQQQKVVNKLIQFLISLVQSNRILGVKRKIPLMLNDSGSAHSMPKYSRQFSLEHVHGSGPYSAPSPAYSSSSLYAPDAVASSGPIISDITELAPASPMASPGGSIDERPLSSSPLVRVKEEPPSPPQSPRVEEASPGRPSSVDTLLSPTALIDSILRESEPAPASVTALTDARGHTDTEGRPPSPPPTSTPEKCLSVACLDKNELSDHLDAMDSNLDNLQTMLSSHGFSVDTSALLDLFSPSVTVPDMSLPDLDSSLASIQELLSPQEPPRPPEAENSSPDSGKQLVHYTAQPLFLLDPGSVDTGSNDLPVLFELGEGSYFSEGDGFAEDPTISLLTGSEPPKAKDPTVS
Method in brief: as §1

[13] = biological target: T8, SPIC (Homo sapiens, UniProt Q8N5J4 1-248); details: protein: recombinant; tags: N-terminal GST; dsDNA, one strand shown
T8 sequence: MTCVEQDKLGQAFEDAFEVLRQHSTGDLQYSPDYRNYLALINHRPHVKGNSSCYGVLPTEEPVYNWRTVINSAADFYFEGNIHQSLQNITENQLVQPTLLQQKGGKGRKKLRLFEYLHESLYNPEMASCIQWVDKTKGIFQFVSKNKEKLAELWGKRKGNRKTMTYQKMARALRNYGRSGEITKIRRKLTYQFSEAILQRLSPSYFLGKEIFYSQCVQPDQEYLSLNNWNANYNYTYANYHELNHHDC
Method in brief: as §1

[14] = biological target: ELF4 (Homo sapiens, UniProt Q99607 1-663); details: protein: recombinant; tags: N-terminal GST; dsDNA, one strand shown
ELF4, sequence (Q99607 whole entry): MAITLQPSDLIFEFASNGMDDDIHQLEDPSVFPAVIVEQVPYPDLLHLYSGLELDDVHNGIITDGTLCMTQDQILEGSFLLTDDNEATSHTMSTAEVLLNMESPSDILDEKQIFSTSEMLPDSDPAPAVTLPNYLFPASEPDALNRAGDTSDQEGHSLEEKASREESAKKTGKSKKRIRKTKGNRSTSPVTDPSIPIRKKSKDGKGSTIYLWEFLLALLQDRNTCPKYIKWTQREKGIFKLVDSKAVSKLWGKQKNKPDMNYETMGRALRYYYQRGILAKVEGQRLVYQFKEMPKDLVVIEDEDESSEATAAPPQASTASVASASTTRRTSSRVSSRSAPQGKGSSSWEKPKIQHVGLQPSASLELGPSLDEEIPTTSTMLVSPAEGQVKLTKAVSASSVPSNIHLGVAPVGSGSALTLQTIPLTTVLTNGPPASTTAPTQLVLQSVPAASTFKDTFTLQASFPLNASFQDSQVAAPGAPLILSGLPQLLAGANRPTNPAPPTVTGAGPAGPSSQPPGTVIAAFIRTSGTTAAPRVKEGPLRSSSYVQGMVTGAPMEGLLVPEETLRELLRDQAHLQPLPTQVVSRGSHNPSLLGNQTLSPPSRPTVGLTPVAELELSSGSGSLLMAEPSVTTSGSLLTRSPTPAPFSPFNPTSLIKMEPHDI
Method in brief: as §1

[15] = biological target: T9, ELK4 (Homo sapiens, UniProt P28324-2 1-405); details: protein: recombinant; tags: N-terminal GST; dsDNA, one strand shown
T9 sequence: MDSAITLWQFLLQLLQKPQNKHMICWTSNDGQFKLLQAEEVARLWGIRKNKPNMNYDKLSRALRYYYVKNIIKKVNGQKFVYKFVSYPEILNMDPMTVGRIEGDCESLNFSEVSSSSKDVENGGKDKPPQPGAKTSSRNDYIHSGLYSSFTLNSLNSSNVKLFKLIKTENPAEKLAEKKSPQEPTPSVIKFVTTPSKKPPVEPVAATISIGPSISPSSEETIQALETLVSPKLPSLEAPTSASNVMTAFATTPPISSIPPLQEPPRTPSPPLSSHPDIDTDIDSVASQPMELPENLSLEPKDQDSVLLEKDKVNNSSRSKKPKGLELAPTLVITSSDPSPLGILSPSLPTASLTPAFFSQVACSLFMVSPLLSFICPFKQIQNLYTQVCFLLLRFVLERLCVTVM
Method in brief: as §1

[16] = biological target: T10, ETV2 (Homo sapiens, UniProt O00321 1-342); details: protein: recombinant; tags: N-terminal GST; dsDNA, one strand shown
T10 sequence: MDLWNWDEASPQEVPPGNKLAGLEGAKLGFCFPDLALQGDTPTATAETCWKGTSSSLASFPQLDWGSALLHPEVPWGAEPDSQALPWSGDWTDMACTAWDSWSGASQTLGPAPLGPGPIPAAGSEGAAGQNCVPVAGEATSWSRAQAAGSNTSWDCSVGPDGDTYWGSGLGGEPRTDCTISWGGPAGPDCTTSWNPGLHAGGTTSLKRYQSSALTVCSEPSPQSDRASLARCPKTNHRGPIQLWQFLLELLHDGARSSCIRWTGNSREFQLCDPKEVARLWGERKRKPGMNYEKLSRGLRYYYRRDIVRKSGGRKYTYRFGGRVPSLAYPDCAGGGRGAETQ
Method in brief: as §1

[17] = biological target: T11, ELF3 (Homo sapiens, UniProt P78545 1-371); details: protein: recombinant; tags: N-terminal GST; dsDNA, one strand shown
T11 sequence: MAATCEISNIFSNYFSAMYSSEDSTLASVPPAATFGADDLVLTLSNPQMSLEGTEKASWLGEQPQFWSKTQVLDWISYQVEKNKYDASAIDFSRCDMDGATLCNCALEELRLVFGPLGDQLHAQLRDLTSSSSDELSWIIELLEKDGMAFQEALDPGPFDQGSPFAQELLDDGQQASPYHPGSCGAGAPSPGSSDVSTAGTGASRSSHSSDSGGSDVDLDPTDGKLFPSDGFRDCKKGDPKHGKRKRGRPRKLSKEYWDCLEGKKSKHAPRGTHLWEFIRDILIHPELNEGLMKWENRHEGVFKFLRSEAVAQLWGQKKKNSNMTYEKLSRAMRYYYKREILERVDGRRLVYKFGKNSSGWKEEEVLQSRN
Method in brief: as §1

[18] = biological target: CRX (Homo sapiens, UniProt O43186 1-299); details: protein: recombinant; tags: N-terminal GST; dsDNA, one strand shown
CRX, sequence (O43186 whole entry): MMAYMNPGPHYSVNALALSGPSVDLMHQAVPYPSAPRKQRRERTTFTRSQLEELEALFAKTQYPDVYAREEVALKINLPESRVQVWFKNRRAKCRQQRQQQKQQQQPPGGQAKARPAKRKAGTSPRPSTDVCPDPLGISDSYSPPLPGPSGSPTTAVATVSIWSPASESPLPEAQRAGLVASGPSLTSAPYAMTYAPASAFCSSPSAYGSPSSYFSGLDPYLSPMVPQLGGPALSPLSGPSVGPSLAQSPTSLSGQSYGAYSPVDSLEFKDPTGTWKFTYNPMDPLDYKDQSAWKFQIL
Method in brief: as §1

[19] = biological target: ETV1 (Homo sapiens, UniProt P50549 1-477); details: protein: recombinant; tags: N-terminal GST; dsDNA, one strand shown
ETV1, sequence (P50549 whole entry): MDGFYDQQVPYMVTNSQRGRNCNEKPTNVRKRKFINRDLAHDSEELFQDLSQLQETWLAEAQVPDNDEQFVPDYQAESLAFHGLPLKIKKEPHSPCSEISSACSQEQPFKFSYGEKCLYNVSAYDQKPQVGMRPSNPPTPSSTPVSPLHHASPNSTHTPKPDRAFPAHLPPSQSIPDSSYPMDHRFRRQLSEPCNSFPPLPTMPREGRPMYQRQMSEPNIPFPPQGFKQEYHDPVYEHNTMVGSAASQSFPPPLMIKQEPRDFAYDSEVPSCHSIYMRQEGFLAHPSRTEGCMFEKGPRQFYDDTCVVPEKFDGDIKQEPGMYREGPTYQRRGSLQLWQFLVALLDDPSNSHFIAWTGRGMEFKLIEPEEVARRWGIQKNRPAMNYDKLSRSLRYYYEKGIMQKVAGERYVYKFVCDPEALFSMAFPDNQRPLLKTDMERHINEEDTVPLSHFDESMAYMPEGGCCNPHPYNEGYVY
Method in brief: as §1

## TCCAAT
[1]
  binding signal: 1.21 fold enrichment (6-mer frequency, TF over GST control)
[2]
  binding signal: 1.13 fold enrichment (6-mer frequency, TF over GST control)
[3]
  binding signal: 1.18 fold enrichment (6-mer frequency, TF over GST control)
[4]
  binding signal: 1.13 fold enrichment (6-mer frequency, TF over GST control)
[5]
  binding signal: 1.24 fold enrichment (6-mer frequency, TF over GST control)
[6]
  binding signal: 1.11 fold enrichment (6-mer frequency, TF over GST control)
[7]
  binding signal: 1.14 fold enrichment (6-mer frequency, TF over GST control)
[8]
  binding signal: 1.25 fold enrichment (6-mer frequency, TF over GST control)
[9]
  binding signal: 1.16 fold enrichment (6-mer frequency, TF over GST control)
[10]
  binding signal: 1.21 fold enrichment (6-mer frequency, TF over GST control)
[11]
  binding signal: 1.17 fold enrichment (6-mer frequency, TF over GST control)
[12]
  binding signal: 1.23 fold enrichment (6-mer frequency, TF over GST control)
[13]
  binding signal: 1.17 fold enrichment (6-mer frequency, TF over GST control)
[14]
  binding signal: 1.21 fold enrichment (6-mer frequency, TF over GST control)
[15]
  binding signal: 1.12 fold enrichment (6-mer frequency, TF over GST control)
[16]
  binding signal: 1.24 fold enrichment (6-mer frequency, TF over GST control)
[17]
  binding signal: 1.11 fold enrichment (6-mer frequency, TF over GST control)
[18]
  binding signal: 1.27 fold enrichment (6-mer frequency, TF over GST control)
[19]
  binding signal: 1.17 fold enrichment (6-mer frequency, TF over GST control)
